Data on 104 molecules can be found in ChEMBL document CHEMBL4513216, “Probing the Open Global Health Chemical Diversity Library for Multistage-Active Starting Points for Next-Generation Antimalarials” (ACS Infect Dis, 2020).

Among all 69,000 compounds or so, about 8,600 (12%) showed an effect of 50% or more. Shown is part of a subset that was picked to be rich in strong results.

The test system of this test is Plasmodium berghei. The test is described as follows: Screen against P. berghei liver stage (PbLuc), transformed with Luciferase, at 10uM. Format: functional, HepG2. The note with it: tested at 10 uM.
Turning to `CCC(CC)n1ncc(C(=O)NS(=O)(=O)c2ccsc2)c1C`, the INHIBITION was 38.4%. With `COCCN1CCC2(CC1)CC(NCc1ccc(C)s1)c1ccccc12` (centres undefined) the figure was 45.7%; with `Nc1nccnc1C1CN(Cc2ccc(OCC(=O)O)cc2)CCO1` (centres undefined), -22.5%; with `CN(Cc1cccc2ncccc12)C(=O)CCn1ccc(=O)[nH]c1=O`, 30.9%. To `CCCC(=O)Nc1cccc(C(=O)N(C)CCCC2CCCO2)c1` (centres undefined) belongs 33.7%; to `CC1CN(CCC(=O)NCCc2cccnc2)Cc2ccccc2O1` (centres undefined), 26.1%; to `Cc1nc(C)n(CC2CCCN(Cc3nnc(-c4ccco4)o3)C2)n1` (centres undefined), -0.79%. With `c1cn(CCc2c[nH]cn2)c(-c2cc(CN3CCCC3)cs2)n1` the figure was 60%; with `CNC(=O)CN([C@H]1C[C@H]2CCOC[C@H]2C1)S(=O)(=O)c1ccccc1`, 19.2%. For the molecule `c1cc(-c2nnc([C@H]3CCN(C4CCCCC4)C3)o2)ccn1`, the INHIBITION is recorded as -5.77%. With `CC1(c2ccccc2)CCCN(Cc2cncn2C2CC2)C1` (centres undefined) the figure was 50.7%. Turning to `COc1ccc(OCCNC(=O)CN(C)Cc2nnc(C)n2C)cc1`, the INHIBITION is listed as -10.8%.

For the molecule `CN(CC(=O)N1CCCC1Cn1cccn1)Cc1ccccc1` (centres undefined), the INHIBITION turned out to be 48.2%. Consider `COc1ccccc1C(=O)N(C)Cc1ncc(C)c(OC)c1C`, for which the INHIBITION is on record as -11.7%. With `Cn1cccc1C(=O)N1CCc2ccc(=O)n(C)c2CC1` the figure was 21.4%; with `c1cnc(N2CCC(OCCN3CCCCC3)C2)nc1` (centres undefined), 40.6%. To `CCc1noc(C2CCCCN2C(=O)c2ccccc2)n1` (centres undefined) belongs -45%; to `CN(CC1(CO)CCCC1)[C@@H]1c2ccccc2C2(CCNCC2)[C@H]1O`, 2.18%.

As to `NC1CCN(S(=O)(=O)c2ccc(C(=O)N3CCSCC3)cc2)C1` (centres undefined), the INHIBITION was 2.49%.

In the case of `CC(C)NC(=O)N1C[C@@H](F)[C@@H](OCc2nc3ccccc3o2)C1`, the INHIBITION worked out at 58.5%.

For `CCc1nnc(C2Cc3ccccc3CN2Cc2ncc(Cl)n2C)o1` (centres undefined), the INHIBITION is 1.84%. With `CCn1ncc2c1C(COCC1CC1)N(Cc1cnn(C)c1)CC2` (centres undefined) the figure was -44.2%; with `Cc1cc(C(=O)N2CC[C@@H]3CO[C@@H](CN4CCCC4)[C@@H]3C2)no1`, 23.3%; with `O=S(=O)(Nc1cnc(N2CCCC2)nc1)c1ccc(OC(F)(F)F)cc1`, 40.1%. In the case of `O=C(CNC1CCc2ncnn2C1)NCCc1cccs1` (centres undefined), the INHIBITION amounted to 12.3%. With `O=C(NCCO)NC(c1ccccc1)c1ccc2c(c1)CCCO2` (centres undefined) the figure was 22.6%; with `CCc1ccc(-n2nnc(C(=O)O)c2-c2ccccn2)cc1`, 9.84%; with `CCN1CCCC(O)(c2nc(C)c(CCOc3ccc(F)cc3)s2)CC1` (centres undefined), 59.3%. To `CC(C)c1nc2c(n1C)CCN(Cc1nc(-c3ccoc3)no1)C2` belongs 25.6%; to `O=C(O)c1cncc(Cc2ccc(F)cc2)c1`, -3.02%. With `CC(C)N(Cc1ccccn1)S(=O)(=O)N1CCCC1c1ccco1` (centres undefined) the figure was 7.515%. As to `CCCN(CC1COc2ccccc2O1)C(=O)C1=NN(C)C(=O)CC1` (centres undefined), the INHIBITION is 42.4%.

Turning to `CCc1ccc(CN2C[C@H](OCC(=O)N(C)C)[C@H]3COC[C@H]32)o1`, the INHIBITION is on record as 26.5%.

Consider `CC(=O)N1C[C@H]2CC[C@@H](C1)N(C(=O)CCc1n[nH]c3c1CCCC3)C2`, for which the INHIBITION was found to be 48.5%. In the case of `O=C(NC1CCC2(CCC(=O)N2CC2CC2)CC1)c1cnccn1` (centres undefined), the INHIBITION was -40.5%. Consider `CN(CCNS(C)(=O)=O)C(=O)c1ccc(Cl)c(Cl)c1`, for which the INHIBITION is 66.5%.

In the case of `COCCN1CCC2(CCCN(c3ncccn3)C2)C1` (centres undefined), the INHIBITION is 48.3%. To `CCNC(=O)[C@@H]1C[C@H](NC(=O)c2cc(=O)[nH]c3ccc(C)cc23)CN1C` belongs 29.4%; to `CC(=O)N1CCC(N[C@@H]2CO[C@H](CNC(=O)c3cccs3)[C@H]2O)CC1`, 60.9%.

Regarding `Cc1ccccc1CN1CCC(c2nn(CCN)c3nccnc23)C1` (centres undefined), the INHIBITION came out at 43.6%.

`Cc1cccc(C(C)(C)NC(=O)CS(=O)(=O)CC(C)C)c1`: the INHIBITION turned out to be 64.5%.

Take `CN1CCN(C(=O)c2ncn3c2CNS(=O)(=O)c2ccccc2-3)CC1`: the INHIBITION was 15.3%. Consider `CC(C)CCN(C(=O)c1ccc(-n2ncc(C#N)c2N)cc1)C1CC1`, for which the INHIBITION was 19.5%. To `Cc1cc(CN2CCCC2Cn2cccn2)no1` (centres undefined) belongs 9.2%; to `O=C(c1cnccn1)N1CCC2(CCN(Cc3ccsc3)C2)CC1`, 23.3%. With `COc1ccc(N(C(=O)Cc2ccc(C)nc2)C(C)C)cc1F` the figure was -75%; with `COCCO[C@H]1CCN(C(=O)c2ccsc2)[C@H]1Cc1cnn(C)c1`, -17.9%; with `CCOC(=O)CCn1cnc2onc(-c3cc(OC)ccc3Cl)c2c1=O`, -8.07%.

As for `CC(C)Nc1ncnc2c1CCN(C(=O)c1ccc[nH]1)CC2`, the INHIBITION turned out to be 70.7%. To `CC(=O)N1Cc2ccccc2C[C@H]1C(=O)Nc1ccccn1` belongs 28.7%. With `Cc1ccc(C)n1-c1ccsc1C(=O)NCC(=O)N1CCCC1` the figure was -7.7%; with `Fc1ccc(CNCc2cc(Br)c3c(c2)OCO3)cc1`, 78%; with `CC(Cn1ccnc1)NC(=O)N1CCN(Cc2ccncc2)CC1` (centres undefined), 13.03%. To `COc1cccc(CN(Cc2ccco2)Cc2cnc(C)n2C)c1` belongs 65.7%. As for `O=C([C@H]1C[C@H]2OCC[C@H]2N(CCc2ccccc2)C1)N1CCCCO1`, the INHIBITION is listed as -0.569%. With `COc1cccc(-c2noc(C3CCN(Cc4ccc(C)cc4)C3)n2)c1` (centres undefined) the figure was 66.4%; with `Cc1cnc(N2C[C@@H]3CN(Cc4ccco4)CCC[C@]3(C(=O)O)C2)nc1`, 15.3%; with `COc1ccccc1CN1CCC2(CC1)CC(Oc1ccccn1)CO2` (centres undefined), 14.2%.

Consider `CSc1ccc(NC(=O)NCC2CCCO2)cc1F` (centres undefined), for which the INHIBITION was determined as -81.9%. To `Cc1cc(C)c2c(OCC(=O)NC(C)C)nn(C)c2n1` belongs 37.1%; to `O=C(c1ccnnc1)N1C[C@H]2CN(Cc3cccc(F)c3)C(=O)[C@H]2C1`, 34.6%; to `CN(C)CC(=O)N1CCOCC(Cc2ccccn2)C1` (centres undefined), -20.6%. As for `CC(C)OC(=O)NCc1ccc(NCc2cnn(C(C)(C)C)c2)cc1`, the INHIBITION came to 18.9%. As for `CC1CCN(C[C@H]2CN3CC[C@H]2C[C@@H]3CNC(=O)Nc2ccsc2)CC1`, the INHIBITION is reported as 77.7%. With `Cn1ccnc1CN1CCN(CC(O)c2ccccc2)CC1` (centres undefined) the figure was 4.52%; with `CCc1c(C)n(CC(=O)OC)c2nc3ccccc3n2c1=O`, 15%. Turning to `CCn1cc(CN2CCCN(C(=O)CCc3cnn(C)c3)CC2)cn1`, the INHIBITION is listed as 15.5%. `Cn1ccnc1CN1CCN(CC(O)c2cc(F)ccc2F)CC1` (centres undefined): the INHIBITION came to 21.5%. On to `COc1ccccc1CNc1ncc(-c2cc(C)no2)c(C(C)C)n1`, for which the INHIBITION is recorded as 79.7%. With `CSc1[nH]c(=O)c(C(=O)N2CCCC2C2CCCC2)cc1C#N` (centres undefined) the figure was 0.672%; with `CC(=O)N1CCC[C@H]1C(=O)NCCCN(C(C)C)S(C)(=O)=O`, 25.4%. With `COC(=O)c1ccc(C(=O)NCc2nn(C)c3c2COCC3)cc1` the figure was 6%; with `O=C(CCCN1CCCCC1)N[C@H](C(=O)O)c1cccc(F)c1F`, 34.5%. With `O=C1NCCCCC1SCc1coc(-c2ccccc2)n1` (centres undefined) the figure was 35.5%; with `O=C1CN(C(=O)C2CN(c3cccc(F)c3)CCO2)CCN1` (centres undefined), 13.35%; with `c1ccc(CN2CCc3ncnc(-c4ccncc4)c3CC2)nc1`, 46.2%.

As to `Cc1cn2c(n1)CCC(NC(=O)CCCn1cncn1)C2` (centres undefined), the INHIBITION is listed as 29.2%. To `Cc1cccc(CN2CCc3nnc(CN4CCCC4=O)n3CC2)n1` belongs 35.7%.

For the molecule `CC(NS(C)(=O)=O)C(=O)N(C)Cc1csc(-c2cccs2)n1` (centres undefined), the INHIBITION came to -102%. To `CSCc1cc(C(=O)NC2(C#N)CC2)ccc1F` belongs 32.3%; to `CCOCc1cnc2n1CCN(C(=O)Cc1ccco1)C2C` (centres undefined), 10.5%; to `O=C1CN(c2ccc(CNC(=O)Nc3nnc(C4CC4)s3)cc2)CCN1`, 59.6%. With `Cc1ccccc1C(=O)N1CCOCC1CN(C)C` (centres undefined) the figure was 1.06%; with `O=C1N(Cc2cccc(F)c2)CCC12CCCN(c1ncc(F)cn1)C2` (centres undefined), 8.66%.

With `O=S(=O)(NCC1COCCO1)c1ccc(C2CCCCC2)cc1` (centres undefined), the INHIBITION worked out at 74.5%.

Consider `Cc1noc(C)c1CN1CCCC1c1nnc2ccccn12` (centres undefined), for which the INHIBITION was 17.5%. To `CCCn1cc(CN2CCOCC2c2[nH]ncc2C)cn1` (centres undefined) belongs 6.2%. As for `Cc1ccc(CNC(c2ccccc2)c2nccn2C)cc1` (centres undefined), the INHIBITION is 33.6%. To `CCOc1cc(Cl)ccc1CNC(=O)N(C)CC(C)(C)O` belongs 25.2%. To `Cc1ccc2c(c1)c(Sc1ccccc1)c(CC(=O)O)n2C` belongs 12.8%; to `c1nc(N2CCCC2Cn2cncn2)c2sccc2n1` (centres undefined), 10.65%.

Turning to `O=C(CN1C(=O)c2ccccc2CS1(=O)=O)c1ccc(Cl)cc1`, the INHIBITION came to 55.4%. With `Cc1cc2c(=O)n3c(nc2s1)CCN(Cc1[nH]cnc1C)CC3` the figure was 54.4%. With `O=C(NC[C@]1(O)CN(Cc2ccc(F)cc2)C[C@H]1O)c1ccccn1` the figure was 18.9%; with `CCc1ncc2c(n1)CN(CC(=O)Nc1cc(C)no1)CC2`, -25.8%. With `CCC(=O)N1CCCC1C(=O)N1CCC(Cc2ccc(F)cc2)CC1` (centres undefined) the figure was 49.4%; with `CC(C)C(=O)N1CCN(Cc2cnn(C)c2)CC2(CC(=O)N(C)C2)C1` (centres undefined), -10.3%; with `Cc1nn(CCC(=O)N(C)Cc2c(Cl)cnn2C)cc1Br`, 18.3%. With `CC(c1nc(C2CC2)no1)N1CCN(c2ccc(C#N)cn2)CC1` (centres undefined), the INHIBITION is 55.3%. With `Cc1nc(CN2CCO[C@@H]3CN(C(=O)CN(C)C)CC[C@@H]3C2)cs1` the figure was -9.18%; with `Cc1cccc(C(=O)N2C[C@H](NS(C)(=O)=O)[C@@H]3OCCC[C@@H]32)n1`, 31.1%. For the molecule `CCCOCC1CCN(C(=O)c2cnc(-c3csc(C)n3)nc2O)C1` (centres undefined), the INHIBITION is given as -33.9%. To `FC(F)(F)c1cc(C2CCNCC2)nc(-c2ccsc2)n1` belongs 1.62%; to `CC1=C(C(=O)NCCc2n[nH]c3c2CCCC3)C(C)NC(=O)N1` (centres undefined), -22.3%.
